KB-3-1 tox = KB-3-1 parental cell cytotoxicity; Potency, µM (highest dose often 46.1 µM), actives largely listed as cytotoxic; actives 1.4% (n = 400,000); KB-3-1 viability, CellTiter-Glo ATP luminescence, 72 h; also: % is scaled to controls: 0 for no effect and ±100 for the full control effect; nearly all actives have a fitted effect of over 60% in size
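72 h, 37 °C compound treatment of KB-3-1 parental cells; CellTiter-Glo added, 10 min, luminescence read. Data corrected against DMSO-only plates and normalized before curve fitting.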
MCF10A rereplic = induces DNA re-replication in MCF 10a normal breast cells; MCF 10A DNA re-replication, Hoechst nuclear intensity, 48 h; Potency, µM (highest dose often 46.1 µM), inactives show at the highest dose activity, positive = re-replication, most hits filed as activators; actives 2.9% (n = 350,000); AID 624296; also: % of control where 0% means no effect; nearly all actives have a fitted effect of over 50% in size
HT1080 IDH1KD tx = kills HT-1080 cells with IDH1 knockdown | HT-1080 IDH1 knockdown viability, ATP luminescence, 48 h | Potency, µM (titrated, usually from 46.1 µM), without a hit: top-dose activity, negative = toxicity, most hits filed as cytotoxic | actives 2% (n = 360,000) | AID 686971;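 also: 0% = DMSO wells and -100% = cell-free medium wells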
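CellTiter-Glo luminescence after 48 h compound exposure at 37 degrees C of IDH1-knockdown HT-1080 cells in 5% FBS RPMI. %Activity scaled between DMSO wells and cell-free media wells, with curves fitted and assigned curve classes.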
SW480 rereplic = inducers of DNA re-replication in SW480 colon cancer cells. SW480 DNA re-replication, Hoechst DNA content imaging, 48 h. Potency, µM (top dose mostly 46.1 µM), inactives show at the highest dose re-replication activation, usual class: activators. actives 1.8% (n = 340,000). AID 624297; also: % of control where 0% means no effect; nearly all actives have a fitted effect of over 55% in size
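250 cells/well; 23 nL cpd via pin tool; 48 hr, 37 C, 5% CO2; Hoechst 40 min; imager read of total nuclear intensity, ex 405/em 500-530 nm.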
KB-V1 cytotox = kills drug-selected multidrug resistant KB-V1 cells | KB-V1 MDR cells viability, CellTiter-Glo, 72 h | Potency, µM (series often up to 46.1 µM), usual class: cytotoxic | actives 3.4% (n = 400,000) | AID 1347076; also: % is scaled to controls: 0 for no effect and ±100 for the full control effect; nearly all actives have a fitted effect of over 60% in size
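Potencies derive from concentration-effect curves fitted to normalized luminescence (CellTiter-Glo) of KB-V1 cells treated for 72 h at 37 degrees C in phenol-red-free DMEM containing 10% FBS.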
HT1080NT lethal = kills 2HG-producing HT-1080-NT fibrosarcoma cells; AID 686970; HT-1080-NT fibrosarcoma viability, CellTiter-Glo ATP luminescence, 48 h; actives 1.6% (n = 360,000); Potency, µM (doses to about 46.1 µM), for the others: top-dose activity, negative = less viability, most hits filed as cytotoxic;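 also: NT is the 2HG producing partner of a matched IDH1 knockdown line; 0% = DMSO-treated cells and -100% = media-only wells without cells; nearly all actives have a fitted effect of over 55% in size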
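HT-1080-NT fibrosarcoma cells (2HG-overproducing), 750 cells/well in RPMI with 5% FBS, dosed after 2 h and incubated 48 h at 37C. CellTiter-Glo luminescence normalized to DMSO and no-cell wells; concentration-response curves fitted and classed.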
* marks the source's active call; other numbers are inactive results; i = inactive; ? = inconclusive; · = no result given. Compounds with a hit are over-represented: about 8% of the library has one in this group of screens. Calls follow the shape of the dose curve; as a rule, active = well fitted curve in the direction sought with a large enough effect; inconclusive = small, poorly fitted or top-dose-only effect, or another doubt; inactive = no such curve, though single readings can be large; an effect the other way counts as inactive or inconclusive. Potency is read from the fitted curve at half-maximal effect.

SMILES	KB-3-1 tox	MCF10A rereplic	HT1080 IDH1KD tx	SW480 rereplic	KB-V1 cytotox	HT1080NT lethal
O=C(Nc1cccnc1)c1ccc([N+](=O)[O-])o1	?	7.3µM*	?	?	?	?
CCS(=O)(=O)CCSc1nc2ccccc2o1	i	9%	-1%	0%	i	-5%
O=C(CC(C(=O)O)c1ccccc1)c1cccs1 (configuration not stated)	i	0%	0%	-9%	i	-3%
CC(=O)c1cccc(NC(=O)C(C)OC(=O)CCCN=C2NS(=O)(=O)c3ccccc32)c1 (configuration not stated)	i	0%	-4%	-3%	i	1%
Cc1ccc2nc3c(c(Nc4cccc(O)c4)c2c1)CCC3	?	?	?	-5%	?	18µM*
COc1ccc(N2COC3c4cccc5cccc(c45)C32)cc1 (configuration not stated)	i	23µM*	4%	1%	i	4%
COc1ccc(OC)c(N2C(=O)CC(Cc3cc(C)cc(C)c3)C2=O)c1 (configuration not stated)	6.5µM*	7%	?	?	?	?
CC(C)n1cc(/C=C/c2cc[n+](C)cc2)c2ccccc21	1.3µM*	6.5µM*	9.2µM*	18µM*	i	?
NCCNc1ncnc2ccc(-c3ccc4c(c3)OCO4)cc12	?	·	·	·	i	·
COc1cccc(Nc2ncnc3c2cnn3-c2cccc(C)c2)c1	i	?	-15%	1%	21µM*	-2%
CCCCCCCCCCCC(=O)NC(C(=O)O)C(O)c1ccccc1 (configuration not stated)	i	?	-14%	5%	i	-21%
O=C(CCN1CCN(c2ccccc2)CC1)N/N=C/c1ccccc1OC(F)F	i	10%	?	3.3µM*	i	-21%
COc1ccc(CSc2nnnn2Cc2ccccc2)cc1OC	i	?	2%	-4%	23µM*	3%
CCOC(=O)C(Cc1ccnc2ccccc12)=NO	i	5%	-26%	?	i	15µM*
CCOC(=O)[C@]12CCC=C1N(Cc1cccc3ccccc13)C(=O)[C@H](CC(=O)NCc1cccs1)C2	?	·	-30%	·	?	?
COc1cccc(-c2cc(NC=O)c3ncc(-c4cc(OC)c(OC)c(OC)c4)n3c2)c1	1µM*	·	?	·	2.1µM*	?
Fc1cccc(-n2cc(-c3ccccc3)c3c(=S)nc[nH]c32)c1	?	9%	?	4%	i	-14%
Nc1c(C(=O)Nc2ccccc2)sc2nc(N3CCOCC3)c3c(c12)CCCC3	i	·	-4%	·	i	0%
CCC(C)Nc1nc(N)c([N+](=O)[O-])c(Nc2ccccc2OC)n1 (configuration not stated)	i	?	21µM*	-45%	?	?
COc1ccc(CCC(=O)N/N=C\c2cccs2)cc1	i	-11%	7%	-79%	i	3%
Cc1ccccc1S(=O)(=O)N(CC(O)CN1C(=O)NC(C)(C)C1=O)c1ccccc1 (configuration not stated)	i	-5%	11%	-4%	i	5%
CCCS(=O)(=O)N1CC(=O)N(c2ccc(C)c(Cl)c2)C(C)(C(=O)NC2CCCCCC2)C1 (configuration not stated)	i	·	·	·	i	·
Cc1cccc(Cn2c(C)c(CNC3CCCCC3)c(C(=O)O)c2C)c1	i	·	·	·	?	·
Oc1ccc(CNc2ccc(F)cc2)c2cccnc12	?	23µM*	18µM*	?	i	18µM*
COc1ccc(C(CCNCc2ccccc2)c2ccc(F)cc2)cc1 (configuration not stated)	?	10%	16µM*	·	18µM*	?
